Bioassay records deposited in PubChem by National Center for Advancing Translational Sciences (NCATS).
ELG1 genotoxic: qHTS screen for small molecules that induce genotoxicity in human embryonic kidney (HEK293T) cells expressing luciferase-tagged ELG1 | actives 1.3% (n = 330,000) | HEK293T ELG1-luciferase reporter, luminescence, 16 h | AID 504466, 2011 | Potency, µM (titrated, usually from 46 µM), for inactives: at the top dose activity change, positive = activation, most hits filed as activators; further: % of control where 0% means no effect; nearly all actives have a fitted effect of over 60% in size
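Quantitative HTS format in 1536-well plates. HEK293T ELG1-luciferase reporter cells receive test compound and are incubated 16 hr at 37 °C, 5% CO2; ONE-Glo added, 30 min room temperature, then luminescence read.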
FLuc modulator: qHTS profiling assay for firefly luciferase inhibitor/activator using purifed enzyme and Km concentrations of substrates (counterscreen for miR-21 project); Luciferin 4-monooxygenase (Photinus pyralis), P08659; actives 6.9% (n = 360,000); purified FLuc, Km substrates, luminescence inhibition; AID 588342, 2011; Potency, µM (series often up to 57.5 µM), without a hit: top-dose activity change, negative = inhibition, actives largely listed as inhibitors;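 further: plate controls were vehicle for no effect and reference inhibitor for full effect; nearly all actives have a fitted effect of over 55% in size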
Target sequence (P08659 whole entry, looked up): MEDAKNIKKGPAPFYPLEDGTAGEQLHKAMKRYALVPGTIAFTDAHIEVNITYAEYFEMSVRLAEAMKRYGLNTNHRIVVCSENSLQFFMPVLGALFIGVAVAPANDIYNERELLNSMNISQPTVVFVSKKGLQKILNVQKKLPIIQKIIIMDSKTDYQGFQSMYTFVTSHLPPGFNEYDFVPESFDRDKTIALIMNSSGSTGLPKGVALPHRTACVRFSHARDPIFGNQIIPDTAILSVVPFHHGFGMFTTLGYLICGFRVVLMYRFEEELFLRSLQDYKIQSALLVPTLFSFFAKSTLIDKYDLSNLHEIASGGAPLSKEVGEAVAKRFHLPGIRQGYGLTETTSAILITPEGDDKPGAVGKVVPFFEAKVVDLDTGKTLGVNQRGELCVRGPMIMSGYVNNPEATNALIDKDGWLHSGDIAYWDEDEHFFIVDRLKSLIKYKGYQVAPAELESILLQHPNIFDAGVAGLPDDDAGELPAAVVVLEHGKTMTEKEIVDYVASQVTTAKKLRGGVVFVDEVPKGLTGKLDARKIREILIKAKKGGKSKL
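Purified P. pyralis luciferase (10nM final) with 10uM D-luciferin and 10uM ATP (Km levels) in 50mM Tris acetate pH 7.5, 10mM Mg acetate, 0.01% Tween-20, 0.05% BSA; qHTS 6-point titration, ~60 µM downward; luminescence read.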
SMN2 splice up: qHTS Assay for Enhancers of SMN2 Splice Variant Expression; HEK293 SMN2-luciferase splicing reporter, luminescence, 30-36 h; Potency, µM (top dose mostly 46.1 µM), for the others: at the highest dose activity change, positive = activation, hits mostly activators; actives 2.8% (n = 210,000); AID 1458, 2008; further: % of control where 0% means no effect; nearly all actives have a fitted effect of over 55% in size
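HEK293 cells carry an SMN2 […]–luciferase reporter in which exon 7 inclusion puts luciferase in frame. Cells were plated 10-12 h before compound addition, then incubated 30-36 h at 37C. ONE-Glo luminescence was read; sodium butyrate at 4.5 mM final served as control.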
ELG1 DNA repair: qHTS screen for small molecules that inhibit ELG1-dependent DNA repair in human embryonic kidney (HEK293T) cells expressing luciferase-tagged ELG1; HEK293T ELG1-luciferase reporter, luminescence, 16 h; DNA damage induced by 5-fluorouridine; Potency, µM (top dose mostly 46.1 µM), for the others: at the highest dose activity change, negative = inhibition, hits mostly inhibitors; actives 2.3% (n = 330,000); AID 504467, 2011; further: on the % scale 0 is the no-effect control and ±100 the full control effect; nearly all actives have a fitted effect of over 55% in size
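DMSO vehicle served as the neutral condition. Each well held 2,000 cells given 5-fluorouridine plus compound; after 16 hr at 37 °C/5% CO2, ONE-Glo was added and luciferase measured 30 min later.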
NPC1 promoter act: qHTS Assay for NPC1 Promoter Activators; Huh7 NPC1 promoter luciferase reporter, 24 h; Potency, µM (series often up to 9.22 µM), for inactives: top-dose activation, usual class: activators; actives 2.4% (n = 320,000); AID 485313, 2010; further: % of control where 0% means no effect; nearly all actives have a fitted effect of over 60% in size
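Huh7 cells stably carrying NPC1 promoter–luciferase, plated in Opti-MEM with 10% FBS for 2 h, were exposed to compound in DMSO for 24 h at 37 °C; luciferase reagent was added for 10 min and luminescence read.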
Rab9 prom act: qHTS Assay for Rab9 Promoter Activators. Huh7 Rab9 promoter-luciferase reporter, luminescence, 24 h. Potency, µM (doses to about 9.22 µM), for the others: at the highest dose activation, negative = inhibition, usual class: activators. actives 2.8% (n = 320,000). AID 485297, 2010; further: % of control where 0% means no effect; nearly all actives have a fitted effect of over 60% in size
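Promoter activation is measured as luciferase luminescence in Huh7 cells stably transfected with a Rab9 promoter–luciferase construct, following 24 h compound exposure at 37 °C and 10 min reagent incubation at ambient temperature.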
* marks the source's active call; other numbers are inactive results; ? = inconclusive; . = no result shown; [ ] = another dose, or the depositor's remark. Rows were chosen to be rich in hits. Some 9.3% of all compounds tested hit in one or more screens of this group. The call rests on the fitted dose curve; in most records, active means well fitted curve in the direction sought with a large enough effect; inconclusive means small, poorly fitted or top-dose-only effect, or another doubt; inactive means no such curve, though single readings can be large; an effect the other way counts as inactive or inconclusive. Potency means the concentration at half of the fitted maximal effect.

SMILES | ELG1 genotoxic | FLuc modulator | SMN2 splice up | ELG1 DNA repair | NPC1 promoter act | Rab9 prom act
O=C(NCc1ccc(F)cc1)C1CCN(C(=O)c2ccc(-n3ccc4ccccc43)s2)CC1 | . | -14.3% | . | . | . | .
CSc1ccccc1NC(=O)Nc1ccc(Cl)cc1 | ? | 10.7µM* | -30.7% | ? | ? | ?
O=C(CN1C(=O)/C(=C/c2ccco2)SC1=S)Nc1ccc(O)c(C(=O)O)c1 | 4.4% | ? | . | -7.3% | -2.2% | 8.7%
COCCOC(=O)c1c(NC(=O)CN2CCCc3ccccc32)sc(C(N)=O)c1C | -4.3% | 4.2% | . | 7.31µM* | -0.2% | -3.5%
Cc1ccc(-c2csc(/C(C#N)=C(\O)CCl)n2)cc1 | 16.5% | 10.7µM* | -4.4% | ? | 22.7% | ?
Cc1ccc(C)c(NC(=O)CS(=O)(=O)c2cccc3nsnc23)c1 | -0.3% | -1.0% | -2.6% | -0.5% | -2.0% | 4.1%
N/C(=N\NC(=O)c1ccccc1)c1cc2ccccc2oc1=O | 3.8% | 1.8% | 7.0% | -2.9% | 7.5% | 13.7%
COc1ccc(/C(C)=N/NC(=O)C2CC2)cc1 | ? | -18.8% | 4.1% | ? | 5.5% | 13.8%
CCC(=O)Oc1cccc(C(=O)Nc2cccc(NC(=O)c3ccco3)c2)c1 | -9.5% | ? | . | -28.3% | 3.4% | -3.2%
O=C(Nc1ccc(Br)cc1)Nc1nc2c(s1)CCCCCC2 | . | 3.2% | . | . | . | .
O=C(Nc1ccc(-c2nc3cccnc3s2)cc1)c1ccc(Cl)nc1 | 9.9% | ? | . | ? | 0.891µM* | 0.708µM*
COc1ccccc1NS(=O)(=O)c1cc(NC(=O)c2cccnc2)ccc1N1CCCCC1 | -4.8% | . | . | 18.3µM* | . | .
CC(C)(C)CN1CCN(Cc2nc(-c3ccc(F)cc3)cs2)CC1CCO (centres undefined) | -0.8% | 2.1% | . | 11.5% | -22.3% | -18.6%
CN(Cc1ccc(F)cc1)C(=O)C(Cc1ccccc1)NC(=O)c1ccccc1 (centres undefined) | -26.4% | -0.6% | . | ? | -2.4% | 2.9%
COc1ccc(OCc2cc(C(=O)NCCN3CCCC(O)C3)no2)c(Cl)c1 (centres undefined) | 2.6% | ? | . | ? | 1.9% | -2.1%[1.84 µM]
Cc1ccc(NC(=O)c2cc3cccc([N+](=O)[O-])c3[nH]2)cc1 | ? | 2.39µM* | . | ? | 3.16µM* | 1.26µM*
Cc1cc(C)nc(N/N=C/C2=C(N3CCOCC3)C(=C/c3ccccc3)/CC2)n1 | -15.4% | -2.4% | -104.6% | 16.4µM* | 1.3% | -0.3%
Cn1ncc([N+](=O)[O-])c1C(=O)NC1CCCCC1 | 4.1% | 0.5% | . | 2.2% | -1.0% | -0.2%
CCn1c(/N=C/c2ccc(OC)cc2O)nc2ccccc21 | 1.4% | 0.953µM* | . | 2.2% | -0.5% | 9.3%
COc1cc(-c2cc(C(=O)Nc3ccc(O)cc3)c3ccccc3n2)cc(OC)c1OC | -10.3% | ? | . | 5.8µM* | 3.3% | -8.4%
COC(=O)c1sccc1NC(=O)Nc1ccccc1F | 4.1% | 13.5µM* | . | 21.8% | 0.9% | -1.4%
Cc1ccc2c(c1)[nH]c1c(=O)n(Cc3ccco3)cnc12 | 7.2% | ? | . | ? | ? | ?
CC(C)(C)n1ncc2c(=O)n(Cc3c(F)cccc3Cl)cnc21 | -9.0% | 23.9µM* | -15.2% | 1.4% | 20.1% | 3.6%
CC(=O)Nc1ccc(NC(=O)Nc2ccc3c(c2)N(C)C(=O)CS3)cc1 | -11.9% | -16.8% | . | ? | -6.1% | -0.4%
COc1cc(/C=C2/C(=N)N3C(=NC2=O)SN=C3S(C)(=O)=O)ccc1OS(=O)(=O)c1ccc(C)cc1 | -1.2%[9.26 µM] | -18.6% | . | 24.8% | 0.1% | 0.2%
SMILES | ELG1 genotoxic | FLuc modulator | SMN2 splice up | ELG1 DNA repair | NPC1 promoter act | Rab9 prom act
O=c1[nH]ncc(N/N=C\c2cccs2)c1Cl | 20.6µM* | -3.0% | ? | ? | -5.1% | -2.4%
CC(C)(C)c1ccc(C(=O)NCC(=O)N2CCC3(CC2)NCCc2[nH]cnc23)cc1 | 0.6%[9.26 µM] | -8.0% | . | 24.6% | -5.9% | -0.9%
CN(C)S(=O)(=O)c1ccc(N2CCCC2)c(C(=O)OCC(=O)N2CCN(c3ccccc3)CC2)c1 | -4.9% | -2.0% | . | -17.7% | 0.8% | -1.8%
COC(=O)c1cc(-c2ccc(OC)c(OC)c2)n[nH]1 | 17.3% | -15.7% | -16.0% | ? | -2.5% | 13.5%
COc1ccc(CNC(=O)c2sc3nc4c(c(C(F)(F)F)c3c2N)CCC4)cc1OC | 4.3% | 21.3µM* | -76.4% | ? | -0.4% | -5.1%
COC(=O)CCC(=O)c1oc2ccc(OC)cc2c1N | 3.66µM* | 3.38µM* | ? | ? | 2.51µM* | 4.47µM*
O=[N+]([O-])c1cccc(S(=O)(=O)Nc2ccc(-c3ccc(N4CCCC4)nn3)cc2)c1 | 14.3% | 30.1µM* | . | 20.0% | 5.2% | -3.0%
COc1ccccc1/C=C\C(=O)NCC(=O)N/N=C/c1cccc(OC)c1O | ? | -4.0% | . | -6.0% | -24.4% | -8.5%
O=C(Oc1cccc([N+](=O)[O-])c1)c1ccc2c(=O)n3c(nc2c1)CCC3 | 2.5% | -0.4% | . | -0.2% | -7.4% | -4.1%
CCOC(=O)c1sc(NC(=O)COC(=O)c2ccco2)nc1C | 1.4% | ? | -13.5% | 0.0% | 0.7% | -9.4%
COC(=O)c1ccccc1NC(=O)Nc1ncccc1C | 0.4% | -0.7% | 2.5% | 15.3% | -2.6% | -7.4%
COc1ccccc1CNc1ncccc1[N+](=O)[O-] | 0.5% | -7.2% | . | 26.6% | 0.5% | -3.0%
COc1ccc(OC)c(C2C=C(C34CC5CC(CC(C5)C3)C4)NC(=S)N2)c1 (centres undefined) | -4.7% | -0.6% | -22.3% | ? | -2.7% | -3.7%
O=C(Nc1nc2ccc(Cl)cc2s1)C1CCCO1 (centres undefined) | 4.61µM* | 6.75µM* | 22.4µM* | ? | 1µM* | 3.55µM*
O=C(Nc1nc2cc3c(cc2s1)OCO3)c1cccc(N2C(=O)CCC2=O)c1 | 7.5% | 0.953µM* | . | ? | 24.4% | 29.0%
CC(C)c1ccc2oc(-c3ccc(NC(=O)c4ncn[nH]4)cc3)nc2c1 | 9.2µM* | 1.51µM* | ? | ? | ? | ?
Cc1ccc(NC(=S)NC(=O)c2ccc(Br)o2)c(C)c1 | ? | 9.53µM* | 8.91µM* | ? | ? | 2.82µM*
Cc1ccc(-c2csc(C(C#N)=C3CCCC3)n2)cc1 | ? | 2.69µM* | 17.8µM* | ? | 3.16µM* | 4.47µM*
CC(=O)N(C)C1=C(O)c2ccccc2C(=O)C1=O | 2.0% | 2.1% | 0.1% | -1.3% | -2.7% | 1.0%
NNC(=O)c1ccc(CSc2nc3ccccc3[nH]2)cc1 | 0.0% | -4.0% | 20.6% | -6.3% | -2.2% | 3.2%
Cc1cccc(C(=O)N2CCc3cc(CNS(=O)(=O)c4ccc(F)c(Cl)c4)ccc32)c1 | . | -1.1% | . | . | . | .
